Pf Dd2 growth – inhibitors of Plasmodium falciparum Dd2 growth; 4.3% of 120,000 active; P. falciparum Dd2 growth, SYBR Green, 72 h; Potency, µM (doses to about 28.9 µM), actives largely listed as inhibitors; active = well fitted inhibition curve with a large enough effect; also: nearly all actives have a fitted effect of over 65% in size
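Readout: SYBR Green fluorescence, 485 nm excitation, 535 nm emission, after ~16 h lysis at 37C. Before that, Dd2-infected red cells (2.5% hematocrit) grew 72 h with compound, 29 uM top final concentration.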
Each line names hits and unclear results; the compound was inactive in the other large screens. The entries come from a sample that favours hits as a whole.

CCc1ccccc1N1CC(c2nc3ccccc3n2CCCCOc2ccccc2OC)CC1=O (stereo not drawn)	none
COc1ccc(-c2nc(-c3ccccc3)nc3c2CN(C(=O)c2ccccc2C)CC3)cc1	Pf Dd2 growth 10µM
Cn1c(CO)nnc1CC1CCN(C(=O)c2ccc3ccccc3n2)CC1	none
Cc1oc(-c2cccc(Cl)c2)nc1CN1CCC(C(=O)NCCCN2CCN(c3cccc(Cl)c3)CC2)CC1	none
Cc1nc(N2CCCC2)c2c(C(=O)N3CCN(c4ccc(F)cc4)CC3)c(C)oc2n1	none
CC(C)(C)OC(=O)N1CCC(c2c(C(=O)NCCCN3CCc4ccccc4C3)cnn2-c2ccccc2)CC1	Pf Dd2 growth 8.9µM
CN(Cc1cccnc1)C1CCCc2ccccc21 (stereo not drawn)	Pf Dd2 growth 5µM
COc1cccc(CC(=O)N2CCC3(CC2)OC(=O)N(Cc2csc(C)n2)C3(C)c2ccccc2)c1 (stereo not drawn)	Pf Dd2 growth 4µM
Cc1nc(-c2cn(C3CCCN(C(=O)c4cc5ccccc5[nH]4)C3)nn2)no1 (stereo not drawn)	none
Cc1c(C(=O)OC2CCC(C)CC2)[nH]c2c1C(=O)CC(c1ccc(F)cc1)C2 (stereo not drawn)	none
Cc1oc2c(c1C(=O)N1CCCC1)CN(Cc1cccc(F)c1)CC2	none
Cc1ccc(C)c(NC2=C(c3ccc(C(F)(F)F)cc3)C(=O)c3ccccc32)c1	Pf Dd2 growth 1.4µM
COc1ccc(-c2nc(C)nc3c2CCN(CC2CC2)CC3)cc1	none
COc1ccc(N(CC(=O)Nc2ccc(Cl)cc2C)S(=O)(=O)c2ccccc2)c(OC)c1	none
CN1c2cc(C(=O)NC3CCCC3)ccc2C(=O)N2CCCC21 (stereo not drawn)	none
O=C1CC(c2ccccc2)N(C(=O)CNC(=O)c2nccc3ccccc23)CCCCCCN1 (stereo not drawn)	Pf Dd2 growth 0.355µM
CCn1ncc(CN2CCCN(S(C)(=O)=O)C(c3ccccc3)CC(=O)NCC2)c1C (stereo not drawn)	none
COc1ccc(CCNC(=O)c2c(Nc3ccccc3C)sc(C(=O)c3ccccc3)c2N)cc1OC	none
CN(C(=O)CSc1nc2ccc(NC(=O)c3ccccc3F)cc2s1)c1ccccc1	none
Cc1cn2nc(C(=O)N3CCC(NC(=O)c4cccc(Cl)c4)CC3)cc2c(=O)[nH]1	none
COCCn1c(C)cnc1CCNC(=O)C1CCOCC1	none
CCOC(=O)c1sc(NC(=O)c2nc(SC)ncc2Cl)c(C(=O)OCC)c1C	none
Cc1ccc(NC(=O)CSc2nc3ccccc3c3nc(CCn4cncc4C)nn23)c(C)c1	none
CCOc1ccc(C(=O)N2CCC[C@H]2c2nc(-c3ccccc3)no2)cc1	none
CCOc1ccc(Nc2sc(C(=O)c3cccc(OC)c3)c(N)c2S(=O)(=O)c2ccccc2)cc1	none
CC(C)c1nc2c(c(-c3ccc(Cl)cc3)n1)CN([S+](=O)([O-])c1cccs1)CC2	none
COc1ccc(Cn2ccc3nc(C)c(C(=O)Nc4ccc(F)cc4)cc3c2=O)cc1	none
O=C(CCC1CCN(S(=O)(=O)c2cccc(F)c2)CC1)NCCN1CCOCC1	none
CCOc1ccccc1CNc1ccc2cc(S(=O)(=O)N3CCC(C)CC3)ccc2n1	none
CC(C)NC[C@H]1O[C@@H](CO)[C@@H](O)[C@H]1N(C)CCN(C)C	none
Cc1oc(-c2ccc(Cl)cc2)nc1CN1CCCC(C(=O)NCc2ccc(Cl)cc2)C1 (stereo not drawn)	none
CC(CNC(=O)CCCn1c(=O)c2cccn2c2ccccc21)c1ccccc1 (stereo not drawn)	none
Cc1ccc(C)c(NS(=O)(=O)c2ccc3c4c(cccc24)C(=O)N3)c1	none
Fc1ccc(CN2CC[C@H](c3nnc(Cc4ccccc4)o3)C2)cc1F	none
CN1CCN(C(=O)c2ccc3c(c2)N(Cc2ccc(F)cc2)C(=O)c2ccccc2S3=O)CC1 (stereo not drawn)	Pf Dd2 growth 4µM
O=C(Nc1ccc(C2(C(=O)O)CCC2)cc1)C1CC1	none
COc1ccccc1C(=O)Nc1nnc(S(=O)(=O)N2CCN(c3ccc(F)cc3)CC2)s1	none
CN(C)C[C@H]1C[C@@H](CO)CN(C(=O)CN2CCC(c3ccccc3)CC2)C1	none
CCCn1cc(-c2ccncc2)cc1C(=O)NCc1ccc(OC)cc1	none
COCCCNC(=O)CSc1nc2c(sc3ccccc32)c(=O)n1CCCC(=O)NCCOC	none
Cc1ncsc1CN1CCCCCCNC(=O)[C@@H]2C[C@@H](C(=O)N3CCc4ccccc4C3)C[C@@H]21	Pf Dd2 growth 4.5µM
Cc1cccc(CC(=O)NC2CC(=O)N(c3ccc4c(c3)OCCO4)C2)c1 (stereo not drawn)	none
CCc1ccc(S(=O)(=O)N2[C@@H]3CC[C@H]2CC(NC(=O)c2ccc(F)cc2)C3)cc1 (stereo partly drawn)	none
O=C(NC1C[C@H]2CC[C@@H](C1)N2C(=O)c1ccc(Cl)s1)c1ccncc1 (stereo partly drawn)	none
COc1ccccc1C(=O)NC1CCCc2c1[nH]c1ccccc21 (stereo not drawn)	none
COc1cccc(CN2CCCCCCN(C)C(=O)[C@@H]3CCC[C@@H]32)n1	Pf Dd2 growth 2.5µM
O=C(NCc1ccco1)C1COC2(CCCCC2)N1C(=O)c1cccc([N+](=O)[O-])c1 (stereo not drawn)	none
CCc1cccc(NC(=O)N2CCCC(Cn3cnc4cccnc43)C2)c1 (stereo not drawn)	none
CN(Cc1ccc(-c2ccccc2)cc1)C(=O)c1cccc(Cl)c1	none
COc1cccc(NC(=O)C2CCN(S(=O)(=O)c3cc(-c4noc(C)n4)ccc3C)CC2)c1	Pf Dd2 growth 10µM
COC(=O)CC1Oc2ccccc2-n2cc(-c3ccc(Cl)cc3)nc21 (stereo not drawn)	Pf Dd2 growth 3.55µM
O=C(Nc1ccccc1F)N1CCCC1c1nncn1-c1ccccc1 (stereo not drawn)	none
Cc1cc(C)cc(NC(=O)c2cc(S(=O)(=O)N3CCC(C)CC3)cn2C)c1	none
COCCCNC(=O)c1ccc(-n2c(-c3ccccc3)cc3c2CCCCC3)cc1	Pf Dd2 growth 5µM
Cc1cc2c(n1-c1ccc(C(=O)NCc3ccc(OC(C)C)cc3)cc1)CCCC2	none
O=C(NCCc1ccccn1)C1CC(=O)N(c2n[nH]c3cc(Br)ccc23)C1 (stereo not drawn)	none
Cc1ccccc1CNC(=O)c1ccc(CSc2nc3cccnc3n2Cc2ccccc2)cc1	none
COc1ccc(O)c(C2CC(=O)Nc3c2c(C)nn3-c2ccc(C)cc2)c1 (stereo not drawn)	none
CCCOC(=O)c1c(NC(=O)c2nc3ncccn3n2)sc(C(=O)OCC)c1C	Pf Dd2 growth 2.82µM
CCOc1ccccc1N(C)C(=O)c1nn(-c2ccc(C)cc2)c(=O)c2c1c1ccccc1n2C	none
CC(C)NC(=O)CN1C(=O)CCn2nc(-c3cn(C)c4ccccc34)cc21	none
C=CCn1cc2c3c(cccc31)[C@H](CC(C)C)N[C@H](C(=O)NC1CCC1)C2	Pf Dd2 growth 13µM
O=C(CN1CCCN(Cc2ccccc2Cl)S1(=O)=O)Nc1ccc2c(c1)OCCO2	none
Cc1noc(C)c1[S+](=O)([O-])N1CCC(N2CCOCC2=O)CC1	none
Cc1cc(Br)cc(C)c1OCC(=O)Nc1ccc(S(=O)(=O)Nc2ncccn2)cc1	none
COc1ccc(-c2nc(C(C)C)nc3c2CN([S+](=O)([O-])c2cccc(OC)c2)CC3)cc1	none
O=C(c1cc(=O)[nH]c2cc(F)ccc12)N1CCCC(CCc2ccc(F)cc2)C1 (stereo not drawn)	none
CCCn1c2ccc(F)cc2c2nnc(SCCN3CCCCC3)nc21	Pf Dd2 growth 7.9µM
Cc1noc([C@@H]2CN(Cc3ccoc3)C[C@H]2CO)n1	none
